Source: paper PMC4552634, “A New Set of Chemical Starting Points with Plasmodium falciparum Transmission-Blocking Potential for Antimalarial Drug Discovery” (PLoS ONE, 2015)
Among all 13,000 compounds or so, about 3,200 (25%) showed an effect of 50% or more. Some of the results follow.

system: P. falciparum stage V gametocytes; design: BacTiter-Glo ATP luminescence viability of purified stage V gametocytes in 384-well plates, per cent inhibition versus DMSO; conditions: 48 h, 5 µM; inhibitor

Row | Compound | % Inhibition [%]
1 | O=C(/C=C/c1ccc(Cl)c(Cl)c1)NCCCCCN1CCC(NC(=O)Nc2ccc(OC(F)F)cc2)CC1 [TCMDC-135722] | -13.06
2 | Cc1ccc(O)c(Nc2c3c(c(C#N)c4nc5ccccc5n24)CCC3)c1 [TCMDC-124227] | 16.2
3 | COc1ccc(C2CCC(NCCCCNC(=O)c3ccc(NC(=O)c4ccc(Cl)cc4)cc3)CC2)cc1 (stereo not shown) [TCMDC-138582] | 60.8
4 | O=C(O[C@H]1CN[C@H](C#Cc2cc3ncnc(Nc4ccc5c(ccn5S(=O)(=O)c5cccs5)c4)c3s2)C1)N1CCOCC1 [TCMDC-134691] | 26.92
5 | Cc1nc2nc(N)nc(N)c2c(C)c1Cc1cccc(C(F)(F)F)c1 [TCMDC-137658] | -3.325
6 | COc1cc2nccc(Nc3ccc(NC(=O)c4ccc(C)cc4)c(O)c3)c2cc1OC.Cl [TCMDC-138197] | 20.08
7 | Cc1cc(C2NC(=O)c3ccccc3N2)c(C)n1-c1ccc2c(c1)OCO2 (stereo not shown) [TCMDC-125051] | 5.355
8 | CCc1cc(=O)[nH]c(-n2nc(C)cc2NC(=O)CC(c2ccccc2)c2ccccc2)n1 [TCMDC-124942] | 38.89
9 | CC(NC(=O)NC1CCC(CCN2CCCc3ccccc32)CC1)c1cccc2ccccc12 (stereo not shown) [TCMDC-136176] | 92.78
10 | COc1ccc2nc(-c3ccccc3)cc(NN=Cc3ccc([N+](=O)[O-])cc3)c2c1 [TCMDC-142045] | 15.04
11 | O=C(Cn1c(CCc2cccc(F)c2F)nc(=O)c2cccnc21)N(Cc1ccc(-c2ccc(C(F)(F)F)cc2)cc1)C1CCN(C2CCSCC2)CC1 [TCMDC-136559] | 46.52
12 | O=C(Nc1ccc(Cl)c(C(F)(F)F)c1)NC1CCN(CCCCCNC(=O)C2CC2c2ccc(Cl)c(Cl)c2)CC1 (stereo not drawn) [TCMDC-136260] | 59.16
13 | CN1CCN(c2ccnc3ccc(NC(=O)Nc4ccc5c(c4)CCC5=O)cc23)CC1 [TCMDC-139266] | 0.4556
14 | N#CN1CC[C@@H](NS(=O)(=O)Cc2ccc(Cl)c(Cl)c2)C1 [TCMDC-133787] | 27.55
15 | Cn1nccc1C(=O)NCCNCc1cccc(-c2ccc(-c3nc4ccccc4[nH]3)s2)c1.O=C(O)C(F)(F)F [TCMDC-133003] | -10.06
16 | O=C(/C=C/c1ccc(Cl)c(Cl)c1)NCCCCCN1C2CCC1CC(c1c[nH]c3ccccc13)C2 (stereo not drawn) [TCMDC-139239] | -9.344
17 | CN1CCN(c2ccc(Cl)cc2NC(=O)C2COc3ccccc3O2)CC1 (stereo not shown) [TCMDC-124321] | 9.444
18 | CCc1cccc(-n2c(=O)c3cccnc3n2CC(=O)NCc2ccccc2Cl)c1 [TCMDC-125159] | 19.11
19 | CN(CCC1CCN(C(=O)/C=C/c2ccc(Cl)c(Cl)c2)CC1)C1CCC(c2c[nH]c3ccccc23)CC1 (stereo not shown) [TCMDC-140107] | 60.82
20 | O=C(Cn1c(CCc2cccc(F)c2F)cc(=O)c2ccccc21)N(CCN1CCCC1)Cc1ccc(-c2ccc(C(F)(F)F)cc2)cc1 [TCMDC-141120] | -20.2
21 | CC(C)NCc1ccc(OCc2cccc(COc3ccc(CNC(C)C)cc3I)c2)c(I)c1 [TCMDC-137259] | 114.3
22 | c1cc(CNCC2CCCO2)cc(-c2cccc(-c3nc4ccccc4[nH]3)c2)c1 (stereo not shown) [TCMDC-133090] | 0.6072

Row | Compound | % Inhibition [%]
23 | Cc1ccccc1CNc1nccc(NCCC(=O)Nc2ccccc2)n1 [TCMDC-134913] | 50.88
24 | O=C(Cc1cnc[nH]1)Nc1cccc(-c2ccc(-c3nc4ccccc4[nH]3)cc2)c1 [TCMDC-136947] | 6.174
25 | O=C(Nc1cccc(C2=NCCCN2)c1)Nc1cccc(C2=NCCCN2)c1 [TCMDC-137203] | -4.824
26 | CCn1c(SC)nnc1C1CCCN(CC(=O)Nc2nc3ccc(OC)cc3s2)C1 (stereo not drawn) [TCMDC-123539] | 2.495
27 | CC(C)N1CCC(NC(=O)N2CCCN(c3ncnc4cc(-c5ccccc5)sc34)CC2)CC1 [TCMDC-134391] | 65.6
28 | CCCCCc1cnc2nc(N)nc(N)c2c1C [TCMDC-137717] | 7.113
29 | COc1ccc(CCNCCCCCNCCc2ccc(Cl)cc2)cc1OC [TCMDC-131269] | 103.7
30 | CN(C)S(=O)(=O)c1ccc(Nc2nc(NCCC3C=NC=N3)nc3cc[nH]c(=O)c23)cc1 (stereo not drawn) [TCMDC-135045] | -6.172
31 | CC1(C)N=C(N)N=C(N)N1OCCOc1cccc(C(F)(F)F)c1 [TCMDC-131615] | 4.099
32 | COc1ccc(Nc2nccc(N3CCC(NC(=O)Nc4cc(C)ccc4C)C3)n2)cc1 (stereo not drawn) [TCMDC-133615] | -63.4
33 | CCCCCN1CCCC(NS(=O)(=O)c2ccc(C(=O)Nc3cccc(C(F)(F)F)c3)cc2)C1 (stereo not shown) [TCMDC-132774] | -2.262
34 | O=C(Nc1cccc(C(F)(F)F)c1)c1cc([N+](=O)[O-])cc2cn[nH]c12 [TCMDC-125395] | 7.696
35 | COc1cc2c(cc1OC)CN(c1cc(N)c3cc(OC)c(OC)cc3n1)CC2.CS(=O)(=O)O [TCMDC-131968] | 54.76
36 | Cc1ccc(NC(=O)c2nc(N3CCN(c4ccncc4)CC3)ccc2Cl)cc1F [TCMDC-135103] | 90.08
37 | COc1c(C)[nH]c(C)c(-c2ccc(Oc3cccc(C(F)(F)F)c3)cc2)c1=O [TCMDC-135253] | 67.89
38 | Cn1c(Nc2cc(C(C)(C)C)on2)nc2cc(Nc3ccnc(Nc4ccc(CS(C)(=O)=O)cc4)n3)ccc21 [TCMDC-141890] | 82.06
39 | Cc1nc(N)nc(N)c1-c1ccc2ccccc2c1 [TCMDC-137286] | -7.805
40 | CC(C)CC1c2[nH]c3ccccc3c(=O)c2CN1C(=O)OC(C)(C)C (stereo not drawn) [TCMDC-134513] | 44.74
41 | O=C(Nc1ccc2c(c1)CCC2)c1ccc(N2CCN(c3ccncc3)CC2)cn1 [TCMDC-135155] | 0.5792
42 | O=C(Cn1cc(C(F)(F)F)cc(Cl)c1=O)N1CCN(S(=O)(=O)c2ccc(Cl)cc2)CC1 [TCMDC-123617] | 70.99
43 | O=C(/C=C/c1ccc(Cl)c(Cl)c1)N1CCC(CCCN2CCC(c3c[nH]c4ccccc34)CC2)CC1 [TCMDC-139795] | 25.74
